“And” between values parts separate entries of the source, which are not always exact repeats. Equal values may be shown once. Records with an inconclusive call do not appear. Where a structure was tested more than once in an assay, its records may differ in their call. The source made the active and inactive calls. How the source made its calls, unless noted: active means hit-call score of the fitted dose curve at least 0.9, where 1 is the maximum; inactive means score below 0.9.
Key:
[1] = target: Nucleoli Translocation, AR (gene 367) (UniProt P10275); test: UPITT_HCI_U2OS_AR_TIF2_Nucleoli_Antagonist: University of Pittsburgh U2OS Androgen Receptor-Transcriptional Intermediary Factor 2 (AR-TIF2) Antagonism High Content Imaging Assay for Nucleoli Translocation (AID 2283997; active means hit-call score of the fitted dose curve at least 0.9, where 1 is the maximum)
Method in brief: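 Antagonism is read as loss of nucleolar AR-RFP signal relative to DHT, imaged in U2OS cells also carrying GFP-TIF2. Compounds screened at 20 uM final, 0.2% DMSO; primary actives retested in triplicate.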

[2] = target: Ratio of Nucleoli Translocation and Cytoplasm, AR (gene 367) (UniProt P10275); test: UPITT_HCI_U2OS_AR_TIF2_Nucleoli_Cytoplasm_Ratio_Agonist: University of Pittsburgh U2OS Androgen Receptor-Transcriptional Intermediary Factor 2 (AR-TIF2) Agonism High Content Imaging Assay for Ratio of Nucleoli Translocation and Cytoplasm (AID 2284000; active means hit-call score of the fitted dose curve at least 0.9, where 1 is the maximum;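 further: hits raise the red nucleolar to cytoplasm ratio above vehicle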)
Method in brief: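 Compounds tested at 20 uM final in primary screen (0.2% DMSO) and 0.195-50 uM final in dose-response (0.5% DMSO). Imaging of human U2OS cells bearing RFP-AR and GFP-TIF2; endpoint is nucleoli/cytoplasm red signal ratio, positive direction relative to DMSO.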

[3] = CCTE_Harrill_HTTr_Viability_MCF7: CCTE's 6-hour Cell Viability Assessment for the High-Throughput Transcriptomics (HTTr) Platform, in MCF-7 cells cultured in DMEM + 10% fetal bovine serum, Harrill Lab (AID 2284010)
Method in brief: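 Eight-point concentration series, six-hour exposure. Propidium iodide exclusion imaged to assess membrane integrity as a cytotoxicity readout; bidirectional fitting was done with DMSO as negative control and activity baseline.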

[4] = CCTE_Harrill_HTTr_Apoptosis_MCF7: CCTE's 6-hour Apoptosis Assessment for the High-Throughput Transcriptomics (HTTr) Platform, in MCF-7 cells cultured in DMEM + 10% fetal bovine serum, Harrill Lab (AID 2284011)
Method in brief: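 MCF-7 cells in DMEM + 10% FBS exposed 6 h to chemicals over an eight-point dilution series. Caspase-3/7 activation imaged by high-content CellEvent Green staining; fitted bidirectionally versus DMSO.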

[5] = target: Nucleoli Translocation, AR (gene 367) (UniProt P10275); test: UPITT_HCI_U2OS_AR_TIF2_Nucleoli_Agonist: University of Pittsburgh U2OS Androgen Receptor-Transcriptional Intermediary Factor 2 (AR-TIF2) Agonism High Content Imaging Assay for Nucleoli Translocation (AID 2283998; active means hit-call score of the fitted dose curve at least 0.9, where 1 is the maximum)
Method in brief: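 U2OS cells expressing RFP-tagged human AR and GFP-tagged TIF2; red fluorescence in nucleoli quantified by high-content imaging. Primary screen at 20 uM final (0.2% DMSO); concentration-response 0.195–50 uM (0.5% DMSO), fitted upward versus DMSO.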

[6] = CCTE_Simmons_MITO_basal_resp_rate: CCTE's HepG2 Seahorse XF Respirometric Screening Assay at Basal Respiratory State, Simmons Lab (AID 2284001); settings: actives raise or lower the signal
Method in brief: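 Basal-phase OCR in HepG2 cells, read at 6-min intervals across a 72-min run, with test compound injected at 125 nM–100 uM final (7 points). Fitted both directions against DMSO; three biological replicates per concentration.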

[7] = CCTE_Simmons_MITO_max_resp_rate: CCTE's HepG2 Seahorse XF Respirometric Screening Assay at Maximal Respiratory State [uncoupled], Simmons Lab (AID 2284002); settings: actives raise or lower the signal
Method in brief: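 HepG2 oxygen consumption measured on Seahorse XF after FCCP uncoupling, following test compound injection; 7 concentrations from 125 nM to 100 uM final. Readings every 6 min over 72 min, three biological replicates; bidirectional fit versus DMSO.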

[8] = CCTE_Simmons_MITO_inhib_resp_rate: CCTE's HepG2 Seahorse XF Respirometric Screening Assay at Inhibited Respiratory State [full ETC block], Simmons Lab (AID 2284006); settings: actives raise or lower the signal
Method in brief: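 Test chemicals at seven final concentrations (125 nM–100 uM) in three biological replicates, with DMSO as vehicle. HepG2 oxygen consumption was then tracked on a Seahorse XF96 for 72 min through FCCP and rotenone/antimycin A phases, with the inhibited-phase rate as the endpoint.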

[9] = CCTE_Simmons_MITO_viability: CellTiter-Glo Viability Assessment for CCTE's HepG2 Seahorse XF Respirometric Screening Assay [post-hoc], Simmons Lab (AID 2284007; active means hit-call score of the fitted dose curve at least 0.9, where 1 is the maximum;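 on AC50: cells exposed to chemical for 90 min before the ATP read; actives lower ATP signal relative to DMSO baseline meaning reduced viability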)
Method in brief: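 Post-hoc viability check on the HepG2 respirometry plates: luciferase-based ATP signal measured once, after 90 min compound exposure spanning 125 nM–100 uM final. Activity was referenced to DMSO as baseline.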

[10] = target: Ratio of Nucleoli Translocation and Cytoplasm, AR (gene 367) (UniProt P10275); test: UPITT_HCI_U2OS_AR_TIF2_Nucleoli_Cytoplasm_Ratio_Antagonist: University of Pittsburgh U2OS Androgen Receptor-Transcriptional Intermediary Factor 2 (AR-TIF2) Antagonism High Content Imaging Assay for Ratio of Nucleoli Translocation and Cytoplasm (AID 2283999; active means hit-call score of the fitted dose curve at least 0.9, where 1 is the maximum;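 further: antagonists lower the DHT-driven ratio of nucleolar to cytoplasmic red signal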)
Method in brief: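 This antagonist-mode endpoint tracks AR-RFP localisation, the nucleolus-to-cytoplasm intensity ratio, in TIF2-GFP-coexpressing U2OS cells. DMSO stays at or below 0.5%; testing spans 20 uM single-dose and 0.195–50 uM series, with DHT setting the activity baseline.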

[11] = TOX21_TR_RXR_BLA_Antagonist_Followup_viability: Viability Assessment in the Tox21 Thyroid Hormone Receptor beta Retinoid X Receptor alpha (RXRa) Antagonism Beta-lactamase (BLA) Follow-Up Assay (AID 2283979; active means hit-call score of the fitted dose curve at least 0.9, where 1 is the maximum)
Method in brief: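 Follow-up compounds (11 concentrations, triplicate) were incubated 16 h at 37C/5% CO2 with HEK293T RXRa-bla cells seeded at 2,500/well in charcoal-stripped-serum medium. ATP content by CellTiter-Glo luminescence gave viability; curves fitted in both directions against DMSO.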

[12] = CCTE_Harrill_HTTr_Viability_PRF_DMEM_24hr: (Pilot) CCTE's 24-hour Cell Viability Assessment for the High-Throughput Transcriptomics (HTTr) Platform, in MCF-7 cells cultured in phenol red-free DMEM + 10% charcoal-stripped fetal bovine serum, Harrill Lab (AID 2283980)
Method in brief: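 Propidium iodide exclusion imaged at 24 h after dosing scores viability; cells were MCF-7 grown in phenol red-free DMEM plus 10% charcoal-stripped serum, tested in eight concentrations, fitted in both directions against DMSO.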

[13] = CCTE_Harrill_HTTr_Apoptosis_DMEM_6hr: (Pilot) CCTE's 6-hour Apoptosis Assessment for the High-Throughput Transcriptomics (HTTr) Platform, in MCF-7 cells cultured in DMEM + 10% fetal bovine serum, Harrill Lab (AID 2283981)
Method in brief: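 MCF-7 cells grown in DMEM + 10% FBS were exposed for 6 hours to an eight-point dilution series. CellEvent Caspase 3/7 Green signal was imaged; activity fitted bidirectionally against DMSO.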

[14] = CCTE_Harrill_HTTr_Apoptosis_DMEM_12hr: (Pilot) CCTE's 12-hour Apoptosis Assessment for the High-Throughput Transcriptomics (HTTr) Platform, in MCF-7 cells cultured in DMEM + 10% fetal bovine serum, Harrill Lab (AID 2283982)
Method in brief: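 Caspase-3/7 activity was measured by high-content imaging (CellEvent Caspase 3/7 Green) after a 12-hour exposure of MCF-7 cells grown in DMEM with 10% FBS. Eight-point concentration series, fitted bidirectionally against vehicle.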

[15] = CCTE_Harrill_HTTr_Apoptosis_DMEM_24hr: (Pilot) CCTE's 24-hour Apoptosis Assessment for the High-Throughput Transcriptomics (HTTr) Platform, in MCF-7 cells cultured in DMEM + 10% fetal bovine serum, Harrill Lab (AID 2283983)
Method in brief: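 Caspase-3/7 activity read by high-content imaging (CellEvent Green reagent) 24 h after dosing. MCF-7 cells grown in DMEM with 10% FBS received an eight-point concentration series; fits were bidirectional versus DMSO.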

[16] = CCTE_Harrill_HTTr_Apoptosis_PRF_DMEM_6hr: (Pilot) CCTE's 6-hour Apoptosis Assessment for the High-Throughput Transcriptomics (HTTr) Platform, in MCF-7 cells cultured phenol red-free DMEM + 10% charcoal-stripped fetal bovine serum, Harrill Lab (AID 2283984)
Method in brief: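 Caspase-3/7 activity (CellEvent Green) read by high-content imaging 6 h after dosing, eight concentrations. Cells: MCF-7, phenol red-free DMEM with 10% charcoal-stripped serum. Curves fit both directions against DMSO.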

[17] = CCTE_Harrill_HTTr_Apoptosis_PRF_DMEM_24hr: (Pilot) CCTE's 24-hour Apoptosis Assessment for the High-Throughput Transcriptomics (HTTr) Platform, in MCF-7 cells cultured in phenol red-free DMEM + 10% charcoal-stripped fetal bovine serum, Harrill Lab (AID 2283986)
Method in brief: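 Eight concentrations tested for 24 h on MCF-7 grown in charcoal-stripped serum, phenol red-free DMEM. High content imaging of CellEvent Caspase 3/7 Green signal gives apoptosis read-out, fitted both ways relative to DMSO.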

[18] = CCTE_Shafer_MEA_acute_spike_number: CCTE's Neural Acute Assay for Total Number of Spikes, Shafer Lab (AID 2284008);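 further: curve fitted for decrease in spike count so AC50 reflects inhibitors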
Method in brief: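 Rat primary cortical neurons on 48-well MEA plates, DIV 13 or 15, at 37 C. 40 min baseline then 40 min with compound (0.03-40 uM); spikes detected at 8x rms noise, expressed as percent change from baseline.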

[19] = CCTE_Shafer_MEA_acute_firing_rate_mean: CCTE's Neural Acute Assay for Mean Firing Rate, Shafer Lab (AID 2284009);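 further: analyzed for loss of signal so actives lower firing rate relative to DMSO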
Method in brief: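 Primary rat cortical neurons on 16-electrode MEA wells were exposed on DIV 13 or 15 to compound (0.03-40 uM). Spike counts per recording time, averaged over electrodes, were compared between 40-min baseline and 40-min post-exposure recordings as percent change.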

Measured: AC50

Ratio of Nucleoli Translocation and Cytoplasm, AR (gene 367), sequence (P10275 whole entry, looked up): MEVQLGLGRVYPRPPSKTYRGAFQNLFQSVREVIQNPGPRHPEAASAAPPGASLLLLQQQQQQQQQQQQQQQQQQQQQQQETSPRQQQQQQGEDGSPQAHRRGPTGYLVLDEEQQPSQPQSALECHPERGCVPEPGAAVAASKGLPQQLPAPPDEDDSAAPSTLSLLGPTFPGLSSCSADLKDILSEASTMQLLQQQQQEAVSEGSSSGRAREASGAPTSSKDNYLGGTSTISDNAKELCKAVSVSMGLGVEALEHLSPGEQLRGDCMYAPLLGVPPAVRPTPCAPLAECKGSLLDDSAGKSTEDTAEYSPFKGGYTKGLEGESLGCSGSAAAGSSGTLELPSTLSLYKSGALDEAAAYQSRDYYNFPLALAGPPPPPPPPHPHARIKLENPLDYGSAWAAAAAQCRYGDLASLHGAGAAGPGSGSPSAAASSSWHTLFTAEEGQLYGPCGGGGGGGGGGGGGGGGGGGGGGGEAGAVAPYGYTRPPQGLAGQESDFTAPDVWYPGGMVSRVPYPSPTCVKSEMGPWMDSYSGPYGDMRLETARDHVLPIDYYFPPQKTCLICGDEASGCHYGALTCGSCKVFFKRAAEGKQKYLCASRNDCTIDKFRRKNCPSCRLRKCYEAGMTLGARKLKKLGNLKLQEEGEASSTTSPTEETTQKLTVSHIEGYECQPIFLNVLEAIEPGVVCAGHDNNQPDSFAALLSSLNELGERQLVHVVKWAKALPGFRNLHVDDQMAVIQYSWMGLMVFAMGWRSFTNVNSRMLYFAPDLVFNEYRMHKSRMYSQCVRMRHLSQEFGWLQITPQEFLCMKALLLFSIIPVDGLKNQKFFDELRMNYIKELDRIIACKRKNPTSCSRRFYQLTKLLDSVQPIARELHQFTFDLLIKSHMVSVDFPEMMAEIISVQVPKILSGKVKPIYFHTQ
Nucleoli Translocation, AR (gene 367), sequence (P10275 whole entry, looked up): as above

c1ccc2[nH]c(-c3cscn3)nc2c1
inactive: [1] | [2] | [3] | [4]

O=C(O)C1(C(=O)Nc2ccc(Cl)cc2Cl)CC1
active: [7] 37.8 µM | [9] 29.3 µM
inactive: [1] | [5] | [2] | [6] | [8] | [3] | [4]

CCCCOCCOCCOCc1cc2c(cc1CCC)OCO2
inactive: [1] | [10] | [2] | [3] | [4]

COC(=O)CSc1cc(N=c2sc(=O)n3n2CCCC3)c(F)cc1Cl
inactive: [1] | [5] | [10] | [2] | [3] | [4]

CC(=O)[C@H]1CC[C@H]2[C@@H]3CCC4=CC(=O)CC[C@]4(C)[C@H]3CC[C@]12C
active: [6] 10.1 µM | [7] 13.4 µM
inactive: [11] | [8] | [9] | [3] | [4]

CCCOC(=O)c1ccc(C(=O)OCCC)nc1
inactive: [1] | [5] | [10] | [2] | [3] | [4]

Cc1nn(C)c(Oc2ccccc2)c1C=NOCc1ccc(C(=O)OC(C)(C)C)cc1
inactive: [12] | [13] | [14] | [15] | [16] | [17] | [1] | [5] | [10] | [8] | [9] | [3] | [4]
active: [6] 1.15 µM and 1.55 µM | [7] 884 nM and 948 nM | [9] 2.81 µM | [18] 0.00424 µM | [19] 0.00449 µM

Reference: PubChem BioAssay (EPA / NIEHS)
